This note sets out measurements from PubChem BioAssay AID602250 (The Scripps Research Institute Molecular Screening Center, 2012).

Each structure is given as a SMILES string. In all, about 360,000 compounds went through this assay and about 2,200 (0.61%) were called active.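 How the source made its calls: active means inhibition above a per-plate cutoff, the plate's mean sample inhibition plus 3 SD (cut at about 24% in these data); inactive means the rest.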 Only a selection was taken, and actives are over-represented in it overall.

This experiment can be described thus: calcium signal blockers in parental CHO-K1 cells – cell-based, Fluo-8 calcium fluorescence, full deck, 1536-well, counter-screen for M1 antagonist project, primary screen (AID 602250).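 Further: 0% = DMSO plus EC80 ATP and 100% = DMSO alone without ATP.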 The note with it: ATP-induced calcium, Fluo-8 fluorescence, at 3 µM, active compounds read high.
For the compound `COC(=O)c1ccc(CN2CCCC(C(=O)Nc3cccc(-n4cnnn4)c3)C2)cc1` (configuration not stated), the inhibition (as a rule, the drop in the measured response relative to a control, in per cent) was 0.04% (inactive).

On to `Cc1ccc(NC(=O)c2oc(=O)c3ccccc3c2-c2ccccc2)c(C)c1`, for which the inhibition was -9.65% (inactive).

For the compound `O=C1NC[C@@H](Cc2ccc(O)cc2)N(CCc2cccc(F)c2)C1=O`, the inhibition was -5% (inactive). The figure for `Cc1c(Cl)cccc1NC(=O)Nc1ccc(C(=O)N2CCCC2)cc1` is -18.4% (inactive). Regarding `CC(C)Oc1ccc(CC(=O)NNC(=S)Nc2ccc(Br)cc2)cc1`, the inhibition was -8.93% (inactive).

In the case of `CCc1ccccc1N(CC(=O)NCC1CCCO1)C(=O)CCC(=O)Nc1nccs1` (configuration not stated), the inhibition is -0.55% (inactive). In the case of `NS(=O)(=O)c1ccc(NC(=O)COC(=O)C2(c3ccc(F)cc3)CCCC2)cc1`, the inhibition is 31.1% (active). `COCCNC(=O)/C(C#N)=C/c1cccc(OCc2ccccc2)c1`: the inhibition is -9.6% (inactive). As to `COc1ccc(C(=O)NC2CC(C)(C)Cc3c2cnn3-c2ccccc2C)o1` (configuration not stated), the inhibition was -6.41% (inactive). Regarding `COc1cc(Nc2nc3ccc(Cl)cc3n3cnnc23)cc(OC)c1OC`, the inhibition is 28.9% (active). On to `CCCCC(=O)N1CC2(C)CN(C(=O)CCCC)CC(C)(C1)C2=O`, for which the inhibition was -5.12% (inactive). The figure for `O=C(Nc1nnc(C2CC2)s1)c1ccccn1` is -5.35% (inactive); for `N/C(=N\OC(=O)/C=C/c1ccccc1)c1ccc(Br)cc1` it is 24.5% (active); for `Cc1ccc(N(CCC(=O)O)S(=O)(=O)c2cccc(C(F)(F)F)c2)cc1` it is 3.61% (inactive).

Consider `CCN(CC(=O)Nc1ccc2c(c1)OCO2)S(=O)(=O)c1ccccc1`, for which the inhibition is -6.57% (inactive).

On to `S=C(NCC1COc2ccccc2O1)Nc1ccc(Br)cc1` (configuration not stated), for which the inhibition is 32.9% (active). `COc1ccc(C)c(Cn2c(-c3nonc3N)nc3ccccc32)c1`: the inhibition was -35.1% (inactive). With `CC(C)C(NC(=O)c1c(F)cccc1F)C(=O)NNC(=O)c1ccccc1` (configuration not stated), the inhibition was -6.47% (inactive). For the compound `Cc1ccc(S(=O)(=O)N(Cc2ccc(Cl)cc2)c2ccccc2C(=O)NCc2cccnc2)cc1`, the inhibition is 22.6% (inactive).

With `COc1ccc(-c2cc(C(=O)N(C)CC(=O)Nc3ccccc3Cl)c3ccccc3n2)cc1OC`, the inhibition is 7.04% (inactive). As to `CCC(=O)Nc1ccccc1C(=O)N1CCN(Cc2ccccc2)CC1`, the inhibition was 19.3% (inactive). Turning to `O=C(Nn1cc(C(=O)N2CCN(c3ccccc3F)CC2)c2ccccc2c1=O)c1cnccn1`, the inhibition is -2.09% (inactive).

`O=C(/C=C(O)/C=C/c1ccc(O)cc1)/C=C/c1ccc(O)cc1`: the inhibition was 31.8% (active). For the compound `COc1ccc(Cl)cc1NC(=O)Cn1nc(-c2ccc(C)cc2)n(C)c1=S`, the inhibition is -1.73% (inactive).

In the case of `Cc1ccc(CNC(=O)CCNS(=O)(=O)c2cccc3nonc23)cc1`, the inhibition was -10.2% (inactive). For `O=C(Nc1c(C(=O)N2CCCCC2)cnn1-c1ccccc1)c1ccco1`, the inhibition is -0.49% (inactive). Turning to `FC(F)(F)Oc1ccc(NC(=S)NCc2ccccc2)cc1`, the inhibition was 26.5% (active).
